Rows were chosen to be rich in hits. Some 11% of all compounds tested hit in one or more screens of this group.
HP1b binding inh – blocks HP1-beta chromodomain binding to methylated histone tails | P83916 | AlphaScreen HP1-beta / biotin-H3K9me3 peptide binding | Potency, µM (doses to about 114 µM), for the others: at the top dose activity change, negative = inhibition, most hits filed as inhibitors | 0.56% of 390,000 active; also: nearly all actives have a fitted effect of over 70% in size
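AlphaScreen: HP1-beta (50 nM) preformed 30 min with biotin-H3(1-18)K9me3 peptide (50 nM) in PBS pH 7.4, 0.01% Tween-20. Compound added for 30 min at RT, then streptavidin donor/nickel chelate acceptor beads (10 ug/mL) for 30 min.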
G9a block – G9a (human) methyltransferase inhibition; Q96KQ7; AID 504332; Potency, µM (series often up to 102 µM), inactives show at the highest dose activity, negative = inhibition, most hits filed as inhibitors; G9a H3K9 monomethylation, AlphaScreen, 2 h; 8.8% of 350,000 active; also: % is scaled to controls: 0 for no effect and ±100 for the full control effect; nearly all actives have a fitted effect of over 75% in size
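AlphaScreen detection with an anti-monomethyl H3K9 antibody quantified product after a 2 h room-temperature reaction containing 500 nM biotinylated H3K9 peptide, 20 µM SAM and 20 nM enzyme, which had been preincubated 15 min with compound.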
JMJD2A Tudor – JMJD2A Tudor domain (human) inhibition; AlphaScreen JMJD2A-Tudor / H3K4me3 peptide binding; 4.4% of 390,000 active; Potency, µM (titrated, usually from 114 µM), inactives show at the top dose activity change, negative = inhibition, hits mostly inhibitors; AID 504339; also: % is scaled to controls: 0 for no effect and ±100 for the full control effect; nearly all actives have a fitted effect of over 50% in size
BAZ2B inh – BAZ2B (human) inhibition; AlphaScreen BAZ2B-H3K14Ac peptide displacement; 4.4% of 360,000 active; Potency, µM (doses to about 114 µM), without a hit: at the top dose activity change, negative = inhibition, hits mostly inhibitors; Q9UIF8; also: % is scaled to controls: 0 for no effect and ±100 for the full control effect; nearly all actives have a fitted effect of over 60% in size
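Multi-concentration screen (max 110 uM) measuring displacement of acetylated histone H3 peptide from BAZ2B by AlphaScreen, using 50 nM protein, 50 nM peptide and 10 ug/mL streptavidin donor plus Ni-chelate acceptor beads.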
L3MBTL1 block – inhibitors of human L3MBTL1; Q9Y468; Potency, µM (top dose mostly 57.1 µM), for the others: at the highest dose activity, negative = inhibition, usual class: inhibitors; 0.66% of 230,000 active; AlphaScreen L3MBTL1–H3K9me1 peptide binding; also: % is scaled to controls: 0 for no effect and ±100 for the full control effect; nearly all actives have a fitted effect of over 60% in size
Target sequence (Q9Y468 whole entry, looked up): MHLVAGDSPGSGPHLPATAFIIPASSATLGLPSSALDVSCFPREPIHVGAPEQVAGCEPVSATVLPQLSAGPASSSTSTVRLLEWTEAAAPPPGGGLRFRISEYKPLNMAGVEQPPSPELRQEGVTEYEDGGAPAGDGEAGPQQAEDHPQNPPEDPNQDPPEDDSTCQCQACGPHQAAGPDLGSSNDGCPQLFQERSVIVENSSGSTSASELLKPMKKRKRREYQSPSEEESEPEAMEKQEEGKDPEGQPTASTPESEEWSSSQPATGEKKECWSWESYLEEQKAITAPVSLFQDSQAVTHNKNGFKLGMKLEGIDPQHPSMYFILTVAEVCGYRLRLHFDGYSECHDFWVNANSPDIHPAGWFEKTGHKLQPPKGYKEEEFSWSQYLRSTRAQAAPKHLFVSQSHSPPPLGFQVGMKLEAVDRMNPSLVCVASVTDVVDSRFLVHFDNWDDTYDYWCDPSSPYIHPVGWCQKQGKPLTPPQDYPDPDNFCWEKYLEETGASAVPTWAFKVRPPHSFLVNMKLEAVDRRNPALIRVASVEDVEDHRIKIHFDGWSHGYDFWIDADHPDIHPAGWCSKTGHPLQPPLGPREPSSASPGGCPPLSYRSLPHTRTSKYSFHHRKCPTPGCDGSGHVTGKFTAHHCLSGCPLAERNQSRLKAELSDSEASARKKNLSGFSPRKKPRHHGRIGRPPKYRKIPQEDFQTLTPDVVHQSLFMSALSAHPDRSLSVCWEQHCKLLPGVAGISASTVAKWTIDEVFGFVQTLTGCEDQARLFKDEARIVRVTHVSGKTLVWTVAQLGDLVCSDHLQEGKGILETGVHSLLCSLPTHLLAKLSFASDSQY
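Displacement of a biotinylated histone H3(1-15) peptide monomethylated at Lys9 (75 nM) from L3MBTL1 (50 nM) was measured by AlphaScreen after a 30 min room-temperature compound incubation; cefsulodin titration served as intraplate control.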
An asterisk follows results filed as active; ? = inconclusive; nt = not tested or not shown; [ ] = dose if it differs, or a comment. Calls follow the shape of the dose curve; as a rule, active = well fitted inhibition curve with a large enough effect; inconclusive = small, poorly fitted or top-dose-only effect; inactive = no such curve, though single readings can be large or run the other way. Potency is read from the fitted curve at half-maximal effect.

SMILES	HP1b binding inh	G9a block	JMJD2A Tudor	BAZ2B inh	L3MBTL1 block
Cc1cc(O)c(C=O)c2c1C(=O)Oc1c(CO)c(O)c3c(c1O2)C(O)OC3=O (stereo not drawn)	?	?	3.16µM*	20µM*	2.82µM*
CCOc1cc(CNCc2ccc3c(c2)OCO3)ccc1OC	46.2%	9.0%[59 µM]	-11.3%	-26.1%	-1.6%
COc1cc(C(CCN2CCCC(C)C2)c2c(OC)cc(OC)c3c(C)cc(=O)oc23)cc(OC)c1OC (stereo not drawn)	?	nt	-19.3%	nt	nt
O=C(CCn1cnc(-c2ccccc2)c1-c1ccccc1)N/N=C/c1ccc(O)cc1	?	?	25.1µM*	?	-0.6%
CC1CCCN(C(=O)c2ccc(-c3ccccc3Cl)o2)C1 (stereo not drawn)	-4.9%	44.7µM*	45.7%	?	11.3%
COc1ccc(N2CCN(C(=O)COC(=O)c3cccc(S(=O)(=O)Nc4cccc(C)c4)c3)CC2)cc1	-24.6%	10µM*	?	-36.4%	-19.9%
COC(=O)c1ccccc1SC1CC(=O)N(c2ccccc2)C1=O (stereo not drawn)	54.4%	-4.0%	4.1%	15.9%	35.2%
COC(=O)c1c(SC)nc2ccccc2c1OCc1ccccc1Cl	129.9%	112.4%[59 µM]	144.5%	183.5%	nt
CCc1ccc(OCC(=O)Nc2ccc(N3CCN(S(C)(=O)=O)CC3)cc2)cc1	34.0%	79.4µM*	1.5%	13.0%	5.0%
Cc1cccc(N=N/C(=C\O)C(=O)c2ccc(Br)cc2)c1	-9.5%	11.2µM*	?	?	?
Oc1cc(CNCc2ccccc2)c(O)cc1CNCc1ccccc1	31.6µM*	nt	7.94µM*	nt	nt
CCOC(=O)c1c(CCl)nc2ccccc2c1C	32.2%	?	89.1µM*	?	-7.1%
CC(=O)C1=C(C)OC(N)=C(C#N)C1c1cc2cc(C)c(C)cc2nc1Cl (stereo not drawn)	21.0%	?	-17.2%	-11.7%	5.2%
COc1ccccc1N1CCN(C(=O)C2CCCN(S(=O)(=O)c3ccc4c(c3)oc(=O)n4C)C2)CC1 (stereo not drawn)	22.4%	3.0%[59 µM]	-15.9%	-38.5%	nt
C#CCOCCOCCOCCNc1nc(N2CCN(C(=O)Cn3cc(CC(C)O)nn3)CC2)nc(N2CCN(C(=O)[C@H](CCCCN)n3cc(CCC(=O)O)nn3)CC2)n1 (stereo partly drawn)	11.7%	50.1µM*	-30.2%	-32.4%	0.1%
Cc1cc(Cl)c2oc(C(=O)N3CCCCC3CCN3CCCC3=O)c(C)c2c1 (stereo not drawn)	17.6%	nt	-15.4%	50.1µM*	nt
COc1ccc(OC)c(-c2nc(Nc3ccccc3C)sc2CC(=O)O)c1	49.8%	?	-13.7%	-26.9%	nt
COc1ccc(C)cc1Nc1n[n+](-c2ccccc2)c(-c2c(Cl)cccc2Cl)s1	?	39.8µM*	50.1µM*	15.8µM*	?
CCOc1ccc(CCNC(=O)NCc2noc3ccc(C)cc23)cc1	31.1%	-4.1%[59 µM]	-15.4%	-35.3%	nt
CCN(CC)C(=O)CSc1nc(N)c(C#N)c(-c2cccs2)c1C#N	38.9%	14.2%[59 µM]	0.0%	-2.3%	-6.7%
Cc1ccc2c(=O)cc(CSc3ccccc3)[nH]c2c1C	17.5%[57 µM]	20.4%[59 µM]	-14.9%	8.0%	nt
O=C(CCS(=O)(=O)c1ccc2c(c1)NC(=O)CS2)NCCc1ccc(Cl)cc1	13.4%	10.1%	15.8µM*	-18.4%	nt
O=C1NC2c3c(I)sc(I)c3C(=O)C2O1 (stereo not drawn)	25.3%	nt	-22.9%	nt	nt
CCC(C)n1c(-c2cccc(S(=O)(=O)N3CCOCC3)c2)n[nH]c1=S (stereo not drawn)	46.9%	3.16µM*	5.62µM*	7.0%	3.6%
COC(=O)CSc1nnc(NC(=O)C2CC(=O)N(c3ccc(F)cc3)C2)s1 (stereo not drawn)	19.7%	39.8µM*	-28.5%	1.4%	nt
SMILES	HP1b binding inh	G9a block	JMJD2A Tudor	BAZ2B inh	L3MBTL1 block
COc1ccc(NS(=O)(=O)c2ccc3c(c2)CCC(=O)N3)cc1	nt	nt	-12.9%	nt	nt
CCOC(=O)c1ccc(NS(=O)(=O)c2ccc3[nH]c(=O)[nH]c3c2)cc1	-25.8%	11.2µM*	-17.2%	0.0%	-11.3%
Cc1cc(OCCCSc2nc(-c3ccc(C(C)(C)C)cc3)nc3cc(=O)[nH]n23)ccc1Cl	?	-1.3%[59 µM]	31.6µM*	28.2µM*	nt
O=C1N=c2ccc(Br)cc2=C1c1sc(=O)[nH]c1O	nt	44.7µM*	nt	?	nt
CSc1nc(-c2ccccc2)nc(NC(=O)c2ccccc2)c1C(C)=O	20.1%	-2.2%	-11.0%	-2.7%	-16.8%
CC(Sc1nc(-c2ccccc2)cc(C(F)(F)F)n1)C(=O)Nc1sc2c(c1C(N)=O)CCC2 (stereo not drawn)	44.2%	?	-19.9%[57.1 µM]	-33.8%	5.7%
COc1ccc(Cl)cc1NC(=O)CN(C)C(=O)c1ccc(N2CCCCC2)c([N+](=O)[O-])c1	?	7.94µM*	?	?	-15.3%
O=c1oc(-c2cccc(S(=O)(=O)N3CCOCC3)c2)nc2ccccc12	40.9%	10µM*	-6.9%	39.5%	?
O=S(=O)(CCSc1nc2ccccc2s1)c1nc2ccccc2s1	56.4%	7.08µM*	?	-0.5%	nt
Nc1[nH]n(-c2ccccc2)c(=O)c1N=Nc1ccc2c(c1)OCCO2	44.7µM*	10µM*	20µM*	10µM*	?
O=C(NC(=S)Nc1ccc(S(=O)(=O)Nc2nccs2)cc1)c1ccccc1	-9.1%	?	-20.7%	-24.6%	-10.8%
O=C(C1=C(O)C(=O)N(CCN2CCOCC2)C1c1cccc(F)c1)c1cc2ccccc2o1 (stereo not drawn)	15.4%[57 µM]	5.3%[0.0925 µM]	-23.0%	-35.5%	nt
Cc1ccccc1NC(=O)CN1C(=O)C2C3CC(C(Br)C3Br)C2C1=O (stereo not drawn)	?	5.01µM*	?	-10.5%	-5.7%
CC(=O)NCCNc1ncnc2ccc(-c3ccccc3C#N)cc12	nt	16.6%[0.501 µM]	nt	nt	nt
CCOc1ccc(CCNC(=O)CCS(=O)(=O)c2ccc(Br)cc2)cc1OCC	31.7%	-12.1%	-11.4%	-12.7%	nt
CC(=O)Nc1ccc(NS(=O)(=O)c2ccc3[nH]c(=O)[nH]c3c2)cc1	23.4%	4.6%	-4.2%	-6.9%	0.4%
CCOC(=O)C1CCCN(C(=O)c2ccc(NC(=O)c3nsc4ccccc34)cc2)C1 (stereo not drawn)	18.0%[57 µM]	-35.4%[59 µM]	-21.4%	-4.1%	nt
Cn1c2c(c(=O)n(C)c1=O)C(c1ccccc1F)C(C#N)=C(N)O2 (stereo not drawn)	53.7%	15.8µM*	-13.2%	-6.3%	1.1%
CCOC(=O)c1[nH]cnc1C(=O)Nc1ccc(F)cc1	38.1%	44.7µM*	-25.7%	?	4.6%
CCCCCNc1nc(-c2ccccc2)cs1	nt	?	nt	-9.4%	nt
CC(=O)N/C(=N/c1nc(C)cc(C)n1)Nc1ccc(NC(C)=O)cc1	18.2%	-4.9%[12.7 µM]	-3.2%	3.1%	-10.0%
CCN(CC)c1cc(C)c2cc(NC(=O)/C=C/c3cc(OC)c(OC)c(OC)c3)ccc2n1	-8.3%	?	?	?	nt

Compound activity deposited in PubChem BioAssay by National Center for Advancing Translational Sciences (NCATS).
